From PubChem BioAssay AID1159580 (chemical genetic matrix, 2015)
About 2,000 (36%) of roughly 5,500 compounds were called active. About 18% were inconclusive and are not listed. Rule as the data show it: active = normalized growth mostly below about 0.91 (no sharp cut-off); inconclusive = no clear call, values can overlap the other calls; inactive = mostly above about 0.92. The list shows a part of the results.

Test: chemical genetic growth profiling, strain panel (AID 1159580);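 also: tested at 20 µM; growth read once vehicle control cultures reached saturation at 30 °C; 1 = growth at the plate median or of vehicle wells; lower values mean less growth of the strain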
Details: growth OD

Measured: normalized growth

OC[C@H]1O[C@@H](O[C@@H]2[C@@H](CO)O[C@](O)(CO)[C@H]2O)[C@H](O)[C@@H](O)[C@H]1O
inactive: S. cerevisiae deletion strains, locus YKL009W, strain mrt4, stronger effect = lower value 1 | S. cerevisiae deletion strains, locus YKL068W, stronger effect = lower value 0.987 | S. cerevisiae deletion strains, locus YKL085W, strain MDH1 (second series), stronger effect = lower value 0.976 | S. cerevisiae deletion strains, locus YKL085W, strain MDH1, stronger effect = lower value 0.976 | S. cerevisiae deletion strains, locus YKL160W, strain elf1, stronger effect = lower value 1 | S. cerevisiae deletion strains, locus YKR001C, strain vps1, stronger effect = lower value 1.01 | S. cerevisiae deletion strains, locus YKR026C, strain gcn3, stronger effect = lower value 1.01 | S. cerevisiae deletion strains, locus YKR091W, strain srl3, stronger effect = lower value 1.01 | S. cerevisiae deletion strains, locus YLL001W, strain dnm1, stronger effect = lower value 0.999 | S. cerevisiae deletion strains, locus YLL026W, stronger effect = lower value 1.01 | S. cerevisiae deletion strains, locus YLL041C, strain sdh2, stronger effect = lower value 1.01 | S. cerevisiae deletion strains, locus YLR027C, strain aat2, stronger effect = lower value 1.01 | S. cerevisiae deletion strains, locus YLR039C, strain RIC1, stronger effect = lower value 0.968 | S. cerevisiae deletion strains, locus YLR058C, strain SHM2, stronger effect = lower value 0.986 | S. cerevisiae deletion strains, locus YLR102C, strain apc9, stronger effect = lower value 0.981 | S. cerevisiae deletion strains, locus YLR113W, strain HOG1, stronger effect = lower value 1.02 | S. cerevisiae deletion strains, locus YLR221C, strain rsa3, stronger effect = lower value 1 | S. cerevisiae deletion strains, locus YLR258W, strain gsy2, stronger effect = lower value 0.998 | S. cerevisiae deletion strains, locus YLR262C, strain YPT6 (second series), stronger effect = lower value 1.03 | S. cerevisiae deletion strains, locus YLR262C, strain YPT6, stronger effect = lower value 1.03 | S. cerevisiae deletion strains, locus YLR268W, strain sec22, stronger effect = lower value 0.972 | S. cerevisiae deletion strains, locus YLR320W, strain mms22, stronger effect = lower value 0.996 | S. cerevisiae deletion strains, locus YLR330W, strain CHS5, stronger effect = lower value 0.994 | S. cerevisiae deletion strains, locus YLR342W, strain FKS1 (second series), stronger effect = lower value 0.994 | S. cerevisiae deletion strains, locus YLR342W, strain FKS1, stronger effect = lower value 1.02 | S. cerevisiae deletion strains, locus YLR357W, strain rsc2, stronger effect = lower value 0.995 | S. cerevisiae deletion strains, locus YLR370C, strain arc18, stronger effect = lower value 1.02 | S. cerevisiae deletion strains, locus YLR371W, strain rom2, stronger effect = lower value 0.974 | S. cerevisiae deletion strains, locus YLR384C, strain iki3, stronger effect = lower value 1.01 | S. cerevisiae deletion strains, locus YLR418C, strain cdc73, stronger effect = lower value 0.954 | S. cerevisiae deletion strains, locus YML016C, strain PPZ1, stronger effect = lower value 0.993 | S. cerevisiae deletion strains, locus YML032C, strain rad52, stronger effect = lower value 0.988 | S. cerevisiae deletion strains, locus YML120C, strain ndi1, stronger effect = lower value 0.99 | S. cerevisiae deletion strains, locus YML124C, strain tub3, stronger effect = lower value 1 | S. cerevisiae deletion strains, locus YMR058W, strain fet3, stronger effect = lower value 1.01 | S. cerevisiae deletion strains, locus YMR078C, strain ctf18, stronger effect = lower value 0.959 | S. cerevisiae deletion strains, locus YMR125W, strain sto1, stronger effect = lower value 0.996 | S. cerevisiae deletion strains, locus YMR129W, stronger effect = lower value 1.01 | S. cerevisiae deletion strains, locus YMR205C, strain PFK2, stronger effect = lower value 1.03 | S. cerevisiae deletion strains, locus YMR223W, strain ubp8, stronger effect = lower value 0.962 | S. cerevisiae deletion strains, locus YMR231W, strain pep5, stronger effect = lower value 1.01 | S. cerevisiae deletion strains, locus YMR307W, strain GAS1, stronger effect = lower value 1 | S. cerevisiae deletion strains, locus YNL067W, strain RPL9B, stronger effect = lower value 1 | S. cerevisiae deletion strains, locus YNL071W, strain lat1, stronger effect = lower value 1.01 | S. cerevisiae deletion strains, locus YNL183C, strain NPR1, stronger effect = lower value 0.959 | S. cerevisiae deletion strains, locus YNL209W, strain ssb2, stronger effect = lower value 1 | S. cerevisiae deletion strains, locus YNL233W, strain BNI4, stronger effect = lower value 0.989 | S. cerevisiae deletion strains, locus YNL248C, strain rpa49, stronger effect = lower value 1.03 | S. cerevisiae deletion strains, locus YNL250W, strain rad50, stronger effect = lower value 0.954 | S. cerevisiae deletion strains, locus YNL271C, strain bni1, stronger effect = lower value 0.966 | S. cerevisiae deletion strains, locus YNL298W, strain CLA4, stronger effect = lower value 0.975 | S. cerevisiae deletion strains, locus YNL307C, strain MCK1, stronger effect = lower value 0.972 | S. cerevisiae deletion strains, locus YNL322C, strain KRE1 (second series), stronger effect = lower value 1.02 | S. cerevisiae deletion strains, locus YNL322C, strain KRE1, stronger effect = lower value 0.996 | S. cerevisiae deletion strains, locus YNR049C, strain mso1, stronger effect = lower value 1.01 | S. cerevisiae deletion strains, locus YNR052C, strain pop2, stronger effect = lower value 0.979 | S. cerevisiae deletion strains, locus YOL006C, strain TOP1, stronger effect = lower value 0.965 | S. cerevisiae deletion strains, locus YOL012C, strain htz1 0.596 | S. cerevisiae deletion strains, locus YOL147C, strain pex11, stronger effect = lower value 0.982 | S. cerevisiae deletion strains, locus YOR001W, strain rrp6, stronger effect = lower value 1 | S. cerevisiae deletion strains, locus YOR061W, strain CKA2, stronger effect = lower value 0.985 | S. cerevisiae deletion strains, locus YOR069W, strain VPS5, stronger effect = lower value 0.989 | S. cerevisiae deletion strains, locus YOR070C, strain gyp1, stronger effect = lower value 1 | S. cerevisiae deletion strains, locus YOR080W, strain dia2, stronger effect = lower value 1.01 | S. cerevisiae deletion strains, locus YOR083W, strain WHI5, stronger effect = lower value 0.989 | S. cerevisiae deletion strains, locus YOR106W, strain vam3, stronger effect = lower value 1.02 | S. cerevisiae deletion strains, locus YOR136W, strain idh2, stronger effect = lower value 0.981 | S. cerevisiae deletion strains, locus YOR144C, strain elg1, stronger effect = lower value 0.98 | S. cerevisiae deletion strains, locus YOR184W, strain ser1, stronger effect = lower value 0.971 | S. cerevisiae deletion strains, locus YOR231W, strain MKK1, stronger effect = lower value 0.98 | S. cerevisiae deletion strains, locus YOR265W, strain rbl2, stronger effect = lower value 1.01 | S. cerevisiae deletion strains, locus YOR270C, strain vph1, stronger effect = lower value 1.06 | S. cerevisiae deletion strains, locus YOR290C, strain snf2, stronger effect = lower value 0.992 | S. cerevisiae deletion strains, locus YOR316C, strain cot1, stronger effect = lower value 0.976 | S. cerevisiae deletion strains, locus YPL051W, strain arl3, stronger effect = lower value 1.01 | S. cerevisiae deletion strains, locus YPL078C, strain atp4, stronger effect = lower value 1.01 | S. cerevisiae deletion strains, locus YPL106C, strain sse1, stronger effect = lower value 1 | S. cerevisiae deletion strains, locus YPL240C, strain hsp82, stronger effect = lower value 1.03 | S. cerevisiae deletion strains, locus YPL241C, strain CIN2, stronger effect = lower value 0.998 | S. cerevisiae deletion strains, locus YPL256C, strain CLN2, stronger effect = lower value 0.957 | S. cerevisiae deletion strains, locus YPR119W, strain clb2, stronger effect = lower value 0.978 | S. cerevisiae deletion strains, locus YPR141C, strain kar3, stronger effect = lower value 0.968 | S. cerevisiae deletion strains, locus YPR163C, strain tif3, stronger effect = lower value 0.972 | S. cerevisiae deletion strains, locus YPR167C, strain met16, stronger effect = lower value 0.985 | S. cerevisiae deletion strains, strain wtn01, stronger effect = lower value 0.967 | S. cerevisiae strains, strain wild type, stronger effect = lower value 0.999
